Results on 175 sequences are retold here after publication PMC6212790, “How bacterial xenogeneic silencer rok distinguishes foreign from self DNA in its resident genome”.

Whole data set: some 33,000 sequences, median “e-score” near -0.038, cut for the highest 2% near 0.33. This excerpt belongs to a sample that is enriched for the highest values.

This test concerns the target T1, GST-Rok-C97-191 (Bacillus subtilis subsp. subtilis str. …, UniProt O34857 97-191).
T1 sequence: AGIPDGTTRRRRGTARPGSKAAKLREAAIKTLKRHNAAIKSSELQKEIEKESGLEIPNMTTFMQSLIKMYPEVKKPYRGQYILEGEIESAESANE
Kind of test: protein binding microarray; Rok is a gene silencer of Bacillus subtilis; high values mean tight binding. To be noted: protein: recombinant; tags: GST (pTH5325, pDEST15-Magic modified); dsDNA, one strand shown. A digest of the protocol: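 Every oligonucleotide joins a 25-mer constant primer to a 35-mer variable part drawn from a de Bruijn sequence of order 10, so each non-palindromic 8-mer appears at least 32 times and each palindromic 8-mer 16 times. The preference for every 8-mer is reported as a unitless, rank-based enrichment score (E-score). This score spans 0.5 for the most favored 8-mer to −0.5 for the most disfavored.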
As for CGACTACC, the binding signal amounted to 0.000144 E-score.
Turning to AACCGCGA, the binding signal is -0.00712 E-score.
In the case of ATAATATC it was 0.209 E-score; in that of CTAGATAA, 0.3 E-score; in that of AGAATCTA, 0.322 E-score.
In the case of ATATAGCC it was 0.135 E-score; in that of GTAGCTGA, 0.279 E-score.
Regarding CGATAGTC, the binding signal worked out at -0.0434 E-score.
For ACAAATAT, the binding signal turned out to be 0.337 E-score.
TGAGGTAA: the binding signal came out at 0.126 E-score.
In the case of ATGTAGTC, the binding signal was 0.156 E-score.
For TGATATAA, the binding signal was 0.309 E-score.
The value for CAGTGTAC was 0.0867 E-score.
For the sequence ACCTAGTA, the binding signal stood at 0.233 E-score.
As for CTCTACGA, the binding signal is 0.107 E-score.
As to AAACTAAT, the binding signal came to 0.36 E-score.
As to AGAAATAT, the binding signal was 0.346 E-score.
As to CGAAATTA, the binding signal is 0.31 E-score.
CTAATATC: the binding signal was 0.141 E-score.
In the case of AACTAATT it was 0.344 E-score; in that of AAATGTAT, 0.27 E-score; in that of TGACAAAA, 0.0786 E-score.
Regarding ATATTATA, the binding signal turned out to be 0.379 E-score.
In the case of AAATTCTA it was 0.379 E-score; in that of ACATCCGA, -0.00901 E-score; in that of AATTTCTC, 0.198 E-score.
The value for CCAGTACA was 0.0219 E-score; that for AGATATAT was 0.421 E-score.
ACGGGAGA: the binding signal was found to be -0.12 E-score.
Turning to AATAAAAC, the binding signal is 0.228 E-score.
The value for AATTCACG was 0.127 E-score; that for AAATATAA was 0.269 E-score; that for GATTCTAA was 0.086 E-score.
In the case of TAATTCAA, the binding signal was 0.168 E-score.
In the case of ACTAGTTG it was 0.313 E-score.
In the case of GGCAAAGA it was -0.188 E-score.
For the sequence GCTAGATA, the binding signal was 0.288 E-score.
The value for CACCTAAA was 0.0109 E-score.
Regarding AGTACGAG, the binding signal was found to be 0.125 E-score.
Take TATACAAA: the binding signal is 0.347 E-score.
As for AGAAACTG, the binding signal stood at 0.0822 E-score.
The value for ATATTCTA was 0.408 E-score; that for GAGGTAGC was -0.122 E-score; that for CTTTCTAC was 0.447 E-score.
In the case of CGACTATC it was -0.0118 E-score; in that of AACTAAAC, 0.00571 E-score.
As to ATTATGAG, the binding signal is -0.00845 E-score.
In the case of CCACTAAC it was 0.0126 E-score.
With GATTTGCC, the binding signal came out at -0.0374 E-score.
Regarding GGATGAAC, the binding signal was 0.0137 E-score.
In the case of AACATCCT it was 0.0847 E-score; in that of CGTAATAG, 0.247 E-score; in that of TAGATACA, 0.329 E-score.
ATGATAGA: the binding signal amounted to 0.36 E-score.
In the case of CAAACTAG it was 0.287 E-score; in that of CACTACCG, 0.065 E-score; in that of ACAAACCG, -0.027 E-score.
Turning to ATTATACC, the binding signal was 0.228 E-score.
With CTTCTACC, the binding signal came out at 0.348 E-score.
In the case of TCATCTAA, the binding signal is -0.0045 E-score.
For CAAAATCG, the binding signal turned out to be 0.0988 E-score.
The value for TACAATAA was 0.108 E-score.
The value for ACAGGCGT was -0.077 E-score.
For the sequence CAAACTAA, the binding signal was found to be 0.374 E-score.
For the sequence ATTTCTAA, the binding signal turned out to be 0.357 E-score.
With ATCTCTAC, the binding signal is 0.118 E-score.
With CGTTCCTA, the binding signal turned out to be 0.0168 E-score.
Turning to AGTATATC, the binding signal was 0.261 E-score.
ACGCCTTA: the binding signal came out at 0.073 E-score.
With GCTACTAC, the binding signal turned out to be 0.264 E-score.
Consider AGGGAAAC, for which the binding signal is -0.0931 E-score.
The value for TCTACCCA was 0.234 E-score; that for ATGATGGG was -0.0998 E-score; that for GGAAACAA was 0.0324 E-score.
Regarding ACTATACT, the binding signal is 0.0926 E-score.
With CCCTTGAC, the binding signal was -0.132 E-score.
The value for AAATACGA was 0.0254 E-score; that for ATAATAAT was 0.31 E-score; that for CTACATAA was 0.203 E-score.
For CAACCTAC, the binding signal was determined as 0.263 E-score.
Take CTACCTAA: the binding signal stood at 0.174 E-score.
Turning to CTATATAG, the binding signal came out at 0.413 E-score.
ATTTCTTC: the binding signal was found to be 0.204 E-score.
Regarding CAACTAGA, the binding signal is 0.255 E-score.
On to ATGGGGCC, for which the binding signal was -0.169 E-score.
For CATATCTA, the binding signal worked out at 0.34 E-score.
For the sequence AGGTAGTC, the binding signal came out at 0.0784 E-score.
Turning to CTTATTCA, the binding signal is 0.048 E-score.
The value for AGTACAAT was 0.269 E-score; that for GTCCTAGA was -0.199 E-score.
With CGTCGCTC, the binding signal is -0.161 E-score.
With ACCTACTA, the binding signal amounted to 0.343 E-score.
In the case of GTAGTTAA it was 0.405 E-score; in that of AGTTTCTA, 0.389 E-score; in that of GACTACCC, 0.0938 E-score.
For GGTAGAGA, the binding signal was 0.173 E-score.
On to CACTTATA, for which the binding signal is 0.281 E-score.
ATATACAA: the binding signal was found to be 0.365 E-score.
On to TTATCCAA, for which the binding signal was 0.108 E-score.
In the case of ATATACAC it was 0.289 E-score; in that of GATACTAC, 0.313 E-score.
The value for GTCTATTA was 0.0713 E-score; that for AGGTAGAC was 0.093 E-score.
As for CAGAAACG, the binding signal was -0.0943 E-score.
Regarding ACTACATG, the binding signal stood at 0.307 E-score.
Turning to CACGGAAG, the binding signal is 0.00148 E-score.
TGTAAAAA: the binding signal was 0.34 E-score.
The value for CCGTAGAA was 0.289 E-score; that for CATATTGC was 0.0992 E-score.
Take AATATACT: the binding signal came out at 0.367 E-score.
With GACTAGTA, the binding signal worked out at 0.368 E-score.
In the case of TCGACTAA it was 0.0796 E-score; in that of GTACCATA, 0.362 E-score.
Regarding CAAATCTA, the binding signal was determined as 0.354 E-score.
In the case of CACTTGTA it was 0.238 E-score; in that of AACTACCG, 0.41 E-score.
Take ACTAAAAT: the binding signal worked out at 0.397 E-score.
Take CTTTTATC: the binding signal worked out at 0.0697 E-score.
On to CCCAGCAG, for which the binding signal turned out to be -0.112 E-score.
Consider GTCTACGA, for which the binding signal is -0.0769 E-score.
For the sequence TCATTCCA, the binding signal turned out to be -0.0328 E-score.
Turning to CTAGGCAC, the binding signal was found to be -0.149 E-score.
Turning to AAATTTGG, the binding signal turned out to be 0.0224 E-score.
The value for ATGCCCAC was -0.129 E-score; that for AGTAAAAT was 0.329 E-score; that for CATTAAGG was -0.0335 E-score.
On to ACTCGTTA, for which the binding signal is 0.225 E-score.
In the case of CTAGAGAC it was 0.0353 E-score; in that of CCTAATAC, 0.14 E-score.
As to ATACTAAC, the binding signal was 0.103 E-score.
For CATGACTC, the binding signal was 0.0199 E-score.
Turning to AAAACTAA, the binding signal came out at 0.255 E-score.
On to AAATATAC, for which the binding signal is 0.401 E-score.
The value for GAAATGGC was -0.16 E-score; that for CTAATATA was 0.36 E-score.
Take GAAAACTC: the binding signal is -0.0271 E-score.
Take TAATGTAA: the binding signal stood at 0.357 E-score.
For GTTTGTTA, the binding signal turned out to be 0.13 E-score.
For the sequence GGCTTCTA, the binding signal was determined as 0.11 E-score.
Consider TTACTGAA, for which the binding signal is 0.144 E-score.
As to GTACTTTA, the binding signal is 0.344 E-score.
In the case of TCATAGGA, the binding signal was 0.154 E-score.
For the sequence CCAGTGAC, the binding signal is -0.156 E-score.
Turning to AGACCTGG, the binding signal was found to be -0.167 E-score.
GATAGCAA: the binding signal was 0.137 E-score.
As for ATCAACCA, the binding signal turned out to be -0.0125 E-score.
For the sequence ATTAGTTA, the binding signal was 0.336 E-score.
For the sequence GTTCAGCA, the binding signal stood at 0.0486 E-score.
Take AGAGGTTG: the binding signal was -0.0137 E-score.
For CATTTATA, the binding signal was 0.354 E-score.
The value for GCACAAAC was -0.0175 E-score; that for ACTACGAA was 0.163 E-score.
As for ACTTAAGA, the binding signal is -0.12 E-score.
AGTTTCTG: the binding signal came out at 0.0882 E-score.
As for AGCTATCA, the binding signal was 0.335 E-score.
In the case of AAACTAGT, the binding signal turned out to be 0.445 E-score.
In the case of AAGGGCAG, the binding signal amounted to -0.195 E-score.
For CTGGGAAA, the binding signal worked out at -0.136 E-score.
Take GATAAATA: the binding signal came out at 0.323 E-score.
In the case of ACATTACT it was 0.263 E-score; in that of GTCTATAA, 0.0588 E-score; in that of ATGGTAGG, 0.278 E-score.
CTCGACGA: the binding signal was -0.162 E-score.
For the sequence CATAGCTC, the binding signal stood at 0.00142 E-score.
ACTGCCCT: the binding signal turned out to be -0.164 E-score.
Consider CCTGTCAG, for which the binding signal is -0.131 E-score.
With AAGGTAGG, the binding signal is -0.00436 E-score.
As to TAACGGTA, the binding signal is 0.278 E-score.
For the sequence CAATAGTG, the binding signal is 0.236 E-score.
The value for TCGTTTAA was 0.00225 E-score.
The value for TACGCAGA was -0.138 E-score.
On to CCAGTAGA, for which the binding signal was 0.176 E-score.
With AACTGGAC, the binding signal worked out at -0.0284 E-score.
Turning to AACTATTA, the binding signal amounted to 0.444 E-score.
In the case of CACTAGCA it was -0.154 E-score.
